FMDV antiviral: antivirals against foot and mouth disease virus | FMDV antiviral cell-based qHTS | Potency, µM (series often up to 57.9 µM), inactives show top-dose activity change, negative = inhibition, most hits filed as inhibitors | actives 1.2% (n = 410,000); calls by dose curve; tested in HEK293T cells; note: read-out not given here; potency is the fitted concentration of half-maximal effect; nearly all actives have a fitted effect of over 45% in size
HCMV antiviral: human cytomegalovirus inhibition; activity change, negative = inhibition, % at 57.5 µM; AID 1259415; actives 4.5% (n = 410,000); HFF cells, HCMV-luciferase reporter, 72 h; active compounds read low; in the data active = activity change below about -60%; inconclusive = no clear call, values can overlap the other calls; inactive = above about -39%
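Human foreskin fibroblasts infected with luciferase-reporter HCMV at MOI 1 PFU/cell, compounds at two doses. Luciferase measured 72 h post infection; normalized to buffer-only basal and Salinomycin (10uM) controls.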
HCV inh: inhibitors of hepatitis C virus infection; Huh7.5.1 HCVcc-Cre infection, luciferase reporter, 44 h; actives 3.4% (n = 340,000); Potency, µM (doses to about 41.8 µM), inactives show top-dose activity change, negative = inhibition, hits mostly inhibitors; active = well fitted inhibition curve with a large enough effect; inconclusive = small, poorly fitted or top-dose-only effect, or another doubt; inactive = no such curve, though single readings can be large or run the other way; note: potency is the fitted concentration of half-maximal effect
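HCVcc-Cre virus at an moi near 0.5 was added right after compound to cells cultured 4 h from seeding (1,000 cells/well). Luciferase activity was determined 44 h later, 15 min after substrate addition at RT.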
VACV mCherry inh: vaccinia inhibition (mCherry reporter); actives 0.63% (n = 310,000); Vaccinia virus mCherry reporter infection, fluorescence; AID 720579; Potency, µM (highest dose often 36.5 µM), without a hit: at the highest dose activity change, negative = inhibition, hits mostly inhibitors; calls by dose curve; tested in A549 cells; note: potency is the fitted concentration of half-maximal effect; nearly all actives have a fitted effect of over 35% in size
Vaccinia Venus: vaccinia inhibition (Venus reporter); actives 0.46% (n = 330,000); Potency, µM (series often up to 36.5 µM), for the others: at the highest dose activity change, negative = inhibition, usual class: inhibitors; Vaccinia virus Venus reporter expression, fluorescence; calls by dose curve; tested in A549 cells; note: potency is the fitted concentration of half-maximal effect; nearly all actives have a fitted effect of over 30% in size
* marks the source's active call; other numbers are inactive results; i = inactive; ? = inconclusive; nt = no result shown. Sampled rows, rich in hits. Any-hit rate of the full collection: about 7.3%. % is set by controls: 0 for no effect and ±100 for the full control effect.

SMILES | FMDV antiviral | HCMV antiviral | HCV inh | VACV mCherry inh | Vaccinia Venus
O=C1C2=C(Nc3ccccc3SC2c2ccc(C(F)(F)F)cc2)c2ccccc21 (centres undefined) | ? | -99.1* | nt | ? | ?
CCn1cc(S(=O)(=O)NC2CCCCC2)cn1 | 10.1% | -60.3* | 7.6% | -0.1% | 4.1%
N#Cc1ccccc1Cn1c(=O)n(CCCC(=O)NCc2ccc3c(c2)OCO3)c(=O)c2sccc21 | -9.0% | ? | nt | -13.4% | -9.9%
CCCc1ccc(C(=O)O/N=C(\N)c2ccccn2)cc1 | 14.1µM* | -70.1* | 0.5% | -10.2% | -5.7%
O=C(NCCc1ccccc1)c1ccc(CS(=O)Cc2cccc(Cl)c2)o1 (centres undefined) | -10.6% | 4.0 | -5.5% | -12.9% | -2.9%
CCNc1nc(SC(C)C(=O)Nc2ccccc2)nc(N(C)C)n1 (centres undefined) | -3.0% | 129.2 | -25.3% | i | -12.1%
Cc1ccc(NC(=O)COC(=O)c2ccc3c(c2)NC(=O)C2CCCN32)cc1 (centres undefined) | -11.1% | 56.1 | 10µM* | nt | nt
O=S(=O)([N-]c1nc2ccccc2nc1-[n+]1ccccc1)c1ccc(Cl)cc1 | 4.0% | -62.2* | 24.2% | nt | -12.6%
CCSc1ccc([C@@H]2[C@H]3C(=O)N(CC)C(=O)[C@H]3[C@]3(C(=O)OC)CCCCN23)cc1 | -14.7% | 18.9 | 4.3% | -4.8% | -10.2%
O=C(NCc1ccccc1)C1=C[C@H](c2ccccc2)C[C@H](OCc2ccc(CO)cc2)O1 | 14.4% | -90.7* | -4.4% | -13.4% | -20.4%
COc1cccc(/C=N/NC(=O)N/N=C/c2cccc(OC)c2O)c1O | 6.8% | -13.0 | 10.1% | -12.7% | -18.7%
CC1(C(=O)NC2CCCC2)CCC(=O)N1C1CCN(Cc2ccccc2)CC1 (centres undefined) | -7.8% | 19.9 | nt | 21.6% | 3.1%
COc1cccc(CN2CCC(N(CCc3ccccc3)Cc3ccccc3)CC2)c1OC | ? | -64.3* | 11.2µM* | ? | ?
CCOC(=O)c1ccc(NC(=O)c2c(NCc3ccc(OC)c(OC)c3OC)sc3c2CCC(C)C3)cc1 (centres undefined) | -21.4% | -0.8 | nt | -1.1% | -12.0%
O=C(N/N=C/c1ccc2c(c1)OCO2)c1ccc2ccccc2n1 | 0.0% | -28.2 | 3.9% | i | 15.7%
Cc1cccn2c(=O)c3cc(C(=O)NCCN4CCOCC4)c(=N)n(CCN4CCOCC4)c3nc12 | -8.2% | 11.5 | -11.3% | -17.8% | -17.3%
O=C1CCCN2N=C(SCC(=O)Nc3ccc(Cl)cc3)SC2=N1 | -7.1% | -34.5 | 1.7% | -16.9% | -4.8%
CC(=O)c1cccc(NC(=O)COC(=O)c2n[nH]c3ccccc23)c1 | 11.4% | 7.7 | -1.3% | -2.3% | -3.9%
CCn1c2ccccc2c2cc(NC(=O)CCCN3C(=O)CCC3=O)ccc21 | 0.0% | -27.8 | 3.55µM* | nt | -26.8%
O=C(NCc1cccc(F)c1)c1ccc(CS(=O)c2ccccc2Cl)o1 (centres undefined) | -13.7% | -8.9 | nt | -11.2% | 3.3%
Cc1ccc(NC(=O)c2cc(CC(C)C)nc3ccccc23)cc1 | -5.5% | -69.8* | ? | 4.5% | -2.6%
O=C(NCc1cccs1)C1CC(c2ccc(Cl)cc2)=NO1 (centres undefined) | 3.0% | -4.2 | -9.9% | -5.4% | -13.6%
COc1ccccc1N1CCN(C(=O)C2CCN(S(=O)(=O)c3cccs3)CC2)CC1 | 14.7% | 41.8 | nt | -8.8% | -3.0%
CCCOC(=O)c1[nH]c2c(c1C)C(=O)CC(c1ccc(OC)c(OC)c1)C2 (centres undefined) | -22.0% | ? | -28.6% | -9.2% | -0.8%
CCOC(=O)c1c(NC(=O)C(C)Sc2cn(CCNC(=O)c3ccc(OC)cc3)c3ccccc23)sc2c1CCC2 (centres undefined) | -15.0% | -5.9 | nt | -9.0% | -12.2%
SMILES | FMDV antiviral | HCMV antiviral | HCV inh | VACV mCherry inh | Vaccinia Venus
Cn1nnnc1Sc1ncnc2scc(-c3cccc(C(F)(F)F)c3)c12 | 22.4µM* | -99.4* | nt | nt | nt
O=C(COc1ccccc1[N+](=O)[O-])Nc1ccc(N2CCN(C(=O)c3cccs3)CC2)cc1 | 12.6µM* | -33.1 | 6.31µM* | -5.8% | -22.7%
Cn1nnnc1Sc1ncnc2scc(-c3cccs3)c12 | 22.4µM* | nt | nt | nt | nt
CC(CCc1ccccc1)NC(=O)COC(=O)c1ccc(NC(=O)CC#N)cc1 (centres undefined) | 3.8% | 13.1 | -6.2% | nt | nt
COC(=O)C(C(=O)OC)c1ccccc1NC(=O)OCc1ccccc1 | -7.8% | -5.0 | nt | ? | -3.6%
CC1CCN(C(=O)c2ncn3c2C(=O)NC[C@H]3C)CC1 | nt | -11.3 | nt | nt | nt
CCCCN(CC)CCNC(=S)Nc1ccc2nc(N3CCN(C)CC3)cc(C)c2c1 | -11.5% | -2.6 | 0.891µM* | 12.6µM* | ?

Screening results deposited in PubChem BioAssay by National Center for Advancing Translational Sciences (NCATS).
